PubChem BioAssay (NCATS)
Records with an inconclusive call do not appear. Calls of active or inactive are those of the source. Unless noted, the call rests on the fitted dose curve.

What was measured:
[1] = qHTS for Inhibitors of the Functional Ribonucleoprotein Complex (vRNP) of Lassa (LASV) Arenavirus: LASV Primary Screen - GLuc reporter signal (AID 1347082; calls by dose curve; tested in HEK293 reporter line; further: nearly all actives have a fitted effect of over 60% in size)
[2] = qHTS for Inhibitors of the Functional Ribonucleoprotein Complex (vRNP) of Lassa (LASV) Arenavirus: Viability assay - alamar blue signal for LASV Primary Screen (AID 1347083; calls by dose curve; tested in HEK293 reporter line; further: nearly all actives have a fitted effect of over 80% in size)
[3] = qHTS for Inhibitors of the Functional Ribonucleoprotein Complex (vRNP) of Lymphocytic Choriomeningitis Arenaviruses (LCMV): Viability assay - alamar blue signal for LCMV Primary Screen (AID 1347085; calls by dose curve; tested in HEK293 reporter line; further: nearly all actives have a fitted effect of over 80% in size)
[4] = target: Nucleoprotein (Lymphocytic choriomeningitis virus (strain Armstrong)) (UniProt P09992); assay: qHTS for Inhibitors of the Functional Ribonucleoprotein Complex (vRNP) of Lymphocytic Choriomeningitis Arenaviruses (LCMV): LCMV Primary Screen - GLuc reporter signal (AID 1347086); further: nearly all actives have a fitted effect of over 70% in size
Sequence of Nucleoprotein (Lymphocytic choriomeningitis virus (strain Armstrong)) (P09992 whole entry, looked up): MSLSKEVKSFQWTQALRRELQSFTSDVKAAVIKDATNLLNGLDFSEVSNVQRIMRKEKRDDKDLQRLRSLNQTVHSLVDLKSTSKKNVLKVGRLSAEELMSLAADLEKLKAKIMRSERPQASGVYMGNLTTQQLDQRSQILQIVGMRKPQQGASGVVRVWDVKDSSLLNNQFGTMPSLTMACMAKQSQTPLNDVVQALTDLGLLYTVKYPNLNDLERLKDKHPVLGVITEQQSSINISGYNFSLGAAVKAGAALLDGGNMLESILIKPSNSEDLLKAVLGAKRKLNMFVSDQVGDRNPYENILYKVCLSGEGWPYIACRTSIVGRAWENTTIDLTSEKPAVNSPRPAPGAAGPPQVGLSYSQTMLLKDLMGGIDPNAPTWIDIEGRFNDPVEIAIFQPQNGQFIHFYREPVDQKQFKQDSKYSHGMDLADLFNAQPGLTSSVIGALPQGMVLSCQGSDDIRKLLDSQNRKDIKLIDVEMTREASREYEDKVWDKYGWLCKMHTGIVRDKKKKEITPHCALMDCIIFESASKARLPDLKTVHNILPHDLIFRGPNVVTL

Measured: Potency
Further: series mostly up to about 57 µM.

S=P(N1CC1)(N1CC1)N1CC1
inactive: [1] | [2] | [3] | [4]

O=C(N[C@H](CO)[C@H](O)c1ccc([N+](=O)[O-])cc1)C(Cl)Cl
inactive: [1] | [2] | [3] | [4]

Nc1cc(=O)[nH]c(N)n1
inactive: [1] | [2] | [3] | [4]

Cc1cc(CCCOc2c(C)cc(-c3noc(C(F)(F)F)n3)cc2C)on1
inactive: [1] | [2] | [3] | [4]

CC[N+](CC)(CCNC(=O)C(=O)NCC[N+](CC)(CC)Cc1ccccc1Cl)Cc1ccccc1Cl
inactive: [1] | [2] | [3] | [4]

CC1(C)O[C@@H]2C[C@H]3[C@@H]4CCC5=CC(=O)C=C[C@]5(C)[C@@H]4[C@@H](O)C[C@]3(C)[C@]2(C(=O)CO)O1
inactive: [1] | [2] | [3] | [4]

O=C1CC[C@@H](C(=O)O)N1
inactive: [1] | [2] | [3] | [4]

CC1(C)OC[C@@H]2O[C@@]3(C(=O)O)OC(C)(C)O[C@H]3[C@@H]2O1
inactive: [1] | [2] | [3] | [4]

O=C(O)CCC(=O)O
inactive: [1] | [2] | [3] | [4]

Cc1cccn2c(=O)c(-c3nnn[nH]3)cnc12
inactive: [1] | [2] | [3] | [4]

Cc1ccc(Nc2nccc(N(C)c3ccc4c(C)n(C)nc4c3)n2)cc1S(N)(=O)=O
inactive: [1] | [2] | [3] | [4]

O=C(O)CSCC(=O)NC1CCSC1=O (configuration not stated)
inactive: [1] | [2] | [3] | [4]

O=c1[nH]c(=O)n([C@H]2C[C@H](O)[C@@H](CO)O2)cc1I
inactive: [1] | [2] | [3] | [4]
